PubChem BioAssay (Tox21)
Where “and” joins values, the source holds several entries; their conditions need not be identical. Equal entries are not always repeated. Inconclusive results are not listed. Entries that show only a call come without a potency. Where a structure was tested more than once in an assay, its records may differ in their call. Calls of active or inactive are those of the source. Unless noted, the call rests on the fitted dose curve; in most records, active means well fitted curve in the direction sought with a large enough effect in the repeat runs; inconclusive means weak or mixed curves; inactive means no such curve, though single readings can be large; an effect the other way counts as inactive or inconclusive.

How the values were obtained:
[1] = qHTS assay to test for compound auto fluorescence at 535 nm (green) in HEK293 cells (AID 720680)
[2] = qHTS assay to test for compound auto fluorescence at 460 nm (blue) in HEK293 cell free culture (AID 720681)
In short: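 Test compounds were pinned into cell-free culture medium (DMEM with 10% FBS) and fluorescence was read directly at Ex/Em 405/460 nm. Signals were expressed as fluorescence equivalents of triamterene, with DMSO vehicle as control.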

[3] = qHTS assay to test for compound auto fluorescence at 535 nm (green) in HEK293 cell free culture (AID 720682)
In short: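 Read-out: 485/535 nm fluorescence intensity, calibrated against fluorescein. Medium only (DMEM + 10% FBS, no cells); test compound or DMSO vehicle added by pintool before plate reading.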

[4] = qHTS assay to test for compound auto fluorescence at 590 nm (red) in HepG2 cell free culture (AID 720684)
In short: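 Measured in medium alone (MEM containing 10% FBS) following pintool addition of compound; emission at 590 nm with 540 nm excitation, referenced to Rose Bengal sodium.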

[5] = qHTS assay to test for compound auto fluorescence at 460 nm (blue) in HepG2 cell free culture (AID 720685)
In short: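 Compound (23 nL) or DMSO pinned into cell-free MEM with 10% FBS; blue fluorescence read at 405/460 nm excitation/emission, expressed as auto-fluorescence equivalency to triamterene.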

[6] = qHTS assay to test for compound auto fluorescence at 535 nm (green) in HepG2 cell free culture (AID 720686)
[7] = qHTS assay to test for compound auto fluorescence at 460 nm (blue) in HepG2 cells (AID 720687)
In short: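 Cells (2,000/well in MEM with 10% FBS) attached overnight at 37 C, then were exposed to compound or DMSO for 1 hr at 37 C, 5% CO2. Fluorescence read at Ex/Em 405/460 nm, expressed as triamterene-equivalent signal.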

[8] = molecular target: Glucocorticoid receptor (Homo sapiens) (UniProt P04150); assay: qHTS assay to identify small molecule agonists of the glucocorticoid receptor (GR) signaling pathway (AID 720691; active means well fitted activation curve with a large enough effect in the signal ratio in the repeat runs, not every such curve was filed as active; the % refers to the signal ratio)
In short: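 qHTS in GR-bla HeLa cells: 4 h settling at 37 C/5% CO2, 18 h compound incubation at 37 C, 2 h LiveBLAzer B/G FRET substrate at room temperature, fluorescence intensity measured.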

[9] = qHTS assay to identify small molecule antagonists of the glucocorticoid receptor (GR) signaling pathway - cell viability counter screen (AID 720693); further: nearly all actives have a fitted effect of over 55% in size; further: potency means the concentration at half of the fitted maximal effect
[10] = qHTS assay for identifying genotoxic compounds that show differential cytotoxicity against isogenic chicken DT40 cell lines with known DNA damage response pathways - wild type cell line (AID 743012); further: nearly all actives have a fitted effect of over 60% in size; further: potency means the concentration at half of the fitted maximal effect
In short: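 First, wild type DT40 cells were plated at 300 per well and equilibrated about 0.5 h at 37 C/5% CO2. Next, compounds in DMSO were added and exposure lasted 40 h. Finally, CellTiter-Glo was added for 30 min at room temperature and luminescence recorded.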

[11] = qHTS assay for identifying genotoxic compounds that show differential cytotoxicity against isogenic chicken DT40 cell lines with known DNA damage response pathways - Rev3 mutant cell line (AID 743014); further: nearly all actives have a fitted effect of over 55% in size; further: potency means the concentration at half of the fitted maximal effect
[12] = qHTS assay for identifying genotoxic compounds that show differential cytotoxicity against isogenic chicken DT40 cell lines with known DNA damage response pathways - Rad54/Ku70 mutant cell line (AID 743015); further: nearly all actives have a fitted effect of over 60% in size; further: potency means the concentration at half of the fitted maximal effect
[13] = qHTS assay to identify small molecule antagonists of the androgen receptor (AR) signaling pathway - cell viability counter screen (AID 743033; further: nearly all actives have a fitted effect of over 45% in size; further: potency means the concentration at half of the fitted maximal effect)
[14] = qHTS assay to identify small molecule antagonists of the androgen receptor (AR) signaling pathway using the MDA cell line - cell viability counter screen (AID 743041; further: nearly all actives have a fitted effect of over 45% in size)
In short: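 Viability counter screen run alongside the AR antagonist reporter: cells seeded 5 h before compound, R1881 added, 16 h incubation at 37C without CO2, fluorescent CellTiter-Fluor signal quantified.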

[15] = molecular target: Glucocorticoid receptor (Homo sapiens) (UniProt P04150); assay: qHTS assay to identify small molecule antagonists of the glucocorticoid receptor (GR) signaling pathway (AID 720692; active means well fitted inhibition curve with a large enough effect in the signal ratio in the repeat runs, not every such curve was filed as active; the % refers to the signal ratio)
In short: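 Inhibition of glucocorticoid signalling is measured in HeLa cells with a GRE-controlled beta-lactamase reporter; cells are co-treated with compound and 5 nM dexamethasone (final) for 18 h before FRET substrate readout.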

[16] = qHTS assay to test for compound auto fluorescence at 590 nm (red) in HEK293 cell free culture (AID 720683)
In short: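 Tox21 10K library compounds were pinned into cell-free DMEM with 10% FBS and fluorescence was read at excitation 540 nm. Activity is expressed as Rose Bengal sodium equivalency.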

[17] = molecular target: Androgen receptor (Homo sapiens) (UniProt P10275); assay: qHTS assay to identify small molecule antagonists of the androgen receptor (AR) signaling pathway (AID 743035; active means well fitted inhibition curve with a large enough effect in the signal ratio in the repeat runs, not every such curve was filed as active; the % refers to the signal ratio)
In short: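 Beta-lactamase FRET read (2 h RT incubation with LiveBLAzer B/G) following 16 h of compound plus R1881 treatment of AR-UAS-bla HEK293 cells, which had been pre-incubated 4 h at 37C.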

[18] = molecular target: Androgen receptor (Homo sapiens) (UniProt P10275); assay: qHTS assay to identify small molecule agonists of the androgen receptor (AR) signaling pathway (AID 743036; active means well fitted activation curve with a large enough effect in the signal ratio in the repeat runs, with a control signal flat, not every such curve was filed as active; the % refers to the signal ratio)
In short: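 HEK293 cells stably carrying a UAS-driven beta-lactamase reporter (GeneBLAzer AR-UAS-bla-GripTite) were plated at 2,000 cells/well, rested 4 h at 37C, then exposed to compounds in DMSO for 16 h. LiveBLAzer B/G FRET substrate was added for 2 h at room temperature; fluorescence read.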

[19] = molecular target: Androgen receptor (Homo sapiens) (UniProt P10275); assay: qHTS assay to identify small molecule agonists of the androgen receptor (AR) signaling pathway using the MDA cell line (AID 743040; further: nearly all actives have a fitted effect of over 20% in size); conditions: MDA-kb2 AR-luc cells, MMTV luciferase, 16 h; at 70.3 µM (top of the series); stronger effect = higher value
In short: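 Luminescence from ONE-Glo, read after 30 min at room temperature, reflects MMTV-driven luciferase in MDA-kb2 cells (AR- and GR-responsive). Treatment lasted 16 h at 37C, 0% CO2.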

[20] = molecular target: Androgen receptor (Homo sapiens) (UniProt P10275); assay: qHTS assay to identify small molecule antagonists of the androgen receptor (AR) signaling pathway using the MDA cell line (AID 743042; further: nearly all actives have a fitted effect of over 55% in size)
In short: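 MDA-kb2 cells (human breast carcinoma, stably carrying an MMTV-luciferase reporter responsive to AR and GR) were plated at 3,000 cells/well and preincubated 5 hr at 37C, then given compound plus R1881 agonist for 16 h. ONE-Glo luminescence was read.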

Chain of Androgen receptor (Homo sapiens) (P10275 whole entry, looked up): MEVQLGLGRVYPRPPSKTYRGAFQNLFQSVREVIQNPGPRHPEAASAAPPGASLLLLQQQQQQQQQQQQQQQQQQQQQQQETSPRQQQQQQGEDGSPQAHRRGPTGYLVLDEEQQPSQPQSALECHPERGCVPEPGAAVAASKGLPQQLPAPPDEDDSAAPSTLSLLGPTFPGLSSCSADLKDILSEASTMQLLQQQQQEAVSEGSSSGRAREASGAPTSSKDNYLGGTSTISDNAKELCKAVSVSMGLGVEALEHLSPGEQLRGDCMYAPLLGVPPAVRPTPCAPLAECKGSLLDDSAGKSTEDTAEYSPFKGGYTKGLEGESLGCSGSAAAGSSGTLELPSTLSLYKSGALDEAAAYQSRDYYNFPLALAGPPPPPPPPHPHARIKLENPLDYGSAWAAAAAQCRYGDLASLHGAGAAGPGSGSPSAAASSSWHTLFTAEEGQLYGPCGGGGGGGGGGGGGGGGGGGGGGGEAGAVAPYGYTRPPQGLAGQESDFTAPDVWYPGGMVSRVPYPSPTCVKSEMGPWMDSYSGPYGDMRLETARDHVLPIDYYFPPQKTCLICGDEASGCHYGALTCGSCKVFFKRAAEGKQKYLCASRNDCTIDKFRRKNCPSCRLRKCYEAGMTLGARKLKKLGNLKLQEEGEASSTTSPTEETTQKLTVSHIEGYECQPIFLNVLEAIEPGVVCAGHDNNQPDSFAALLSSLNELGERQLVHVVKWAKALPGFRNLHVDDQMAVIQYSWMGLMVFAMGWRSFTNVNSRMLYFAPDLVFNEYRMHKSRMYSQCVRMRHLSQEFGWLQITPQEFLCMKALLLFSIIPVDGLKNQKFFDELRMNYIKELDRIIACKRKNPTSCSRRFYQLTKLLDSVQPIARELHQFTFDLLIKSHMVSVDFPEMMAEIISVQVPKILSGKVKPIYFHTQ
Chain of Glucocorticoid receptor (Homo sapiens) (P04150 whole entry, looked up): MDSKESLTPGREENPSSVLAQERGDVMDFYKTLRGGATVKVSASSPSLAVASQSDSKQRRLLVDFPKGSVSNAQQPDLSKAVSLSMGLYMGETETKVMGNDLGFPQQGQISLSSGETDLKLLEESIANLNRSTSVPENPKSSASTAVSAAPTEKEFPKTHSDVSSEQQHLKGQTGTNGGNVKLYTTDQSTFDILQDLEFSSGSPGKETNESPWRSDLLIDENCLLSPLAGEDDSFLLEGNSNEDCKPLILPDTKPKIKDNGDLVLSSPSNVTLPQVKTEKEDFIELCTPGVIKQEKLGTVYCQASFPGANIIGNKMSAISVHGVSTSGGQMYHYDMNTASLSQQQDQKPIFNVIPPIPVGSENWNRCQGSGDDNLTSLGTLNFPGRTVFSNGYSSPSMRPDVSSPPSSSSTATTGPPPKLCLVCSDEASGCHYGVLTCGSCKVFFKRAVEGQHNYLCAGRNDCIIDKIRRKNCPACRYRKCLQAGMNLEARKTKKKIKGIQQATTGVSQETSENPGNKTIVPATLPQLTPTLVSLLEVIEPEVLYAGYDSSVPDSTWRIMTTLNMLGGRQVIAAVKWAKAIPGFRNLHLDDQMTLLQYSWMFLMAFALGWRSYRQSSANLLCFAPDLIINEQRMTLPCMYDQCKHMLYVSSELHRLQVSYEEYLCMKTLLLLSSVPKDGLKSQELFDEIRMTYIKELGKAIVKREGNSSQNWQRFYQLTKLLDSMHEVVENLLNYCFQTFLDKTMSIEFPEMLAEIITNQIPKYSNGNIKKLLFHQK

Structure (SMILES) | outcome [1] | Potency [2] | outcome [3] | outcome [4] | Potency [5] | outcome [6] | Potency [7] | outcome [8] | Potency [9] | Potency [10] | Potency [11] | Potency [12] | Potency [13] | Potency [14] | Potency [15] | outcome [16] | Potency [17] | Potency [18] | activity change [19] | Potency [20]
O=P(OCCCl)(OCCCl)OCCCl | inactive | inactive | inactive | inactive | inactive | inactive | inactive | inactive | inactive | inactive | inactive | inactive | inactive | inactive | – | – | – | – | – | –
N#CC(c1ccccc1)c1ccccc1 | inactive | inactive | inactive | inactive | inactive | inactive | – | – | inactive | inactive | inactive | inactive | inactive | inactive | inactive | – | – | – | – | –
CC1(C)C(C(=O)OC(C#N)c2cccc(Oc3ccccc3)c2)C1(C)C (configuration not stated) | inactive | inactive | inactive | inactive | inactive | inactive | – | – | inactive | inactive and 48.5 µM (active) | inactive | inactive and 54.4 µM (active) | inactive | inactive | – | – | – | – | – | –
COP(=O)(NC(C)=O)SC (configuration not stated) | inactive | inactive | inactive | inactive | inactive | inactive | inactive | inactive | inactive | inactive and 68.6 µM (active) | inactive and 27.3 µM (active) | inactive and 30.6 µM (active) | inactive | inactive | inactive | – | – | – | – | –
CCCCCCCCCc1ccc(O)cc1 | inactive | inactive | inactive | inactive | inactive | inactive | inactive | – | – | – | – | 30.9 µM (active) | – | inactive | – | – | – | – | – | –
O=C1C(Cl)=C(Cl)C(=O)c2ccccc21 | inactive | inactive | inactive | inactive | inactive | inactive | – | – | 21.9 µM (active) and 19.5 µM (active) | 2.18 µM (active) and 486 nM (active) | 972 nM (active) and 969 nM (active) | 2.18 µM (active) and 545 nM (active) | 4.91 µM (active) and 7.76 µM (active) | inactive | – | – | – | – | – | –
NC(=O)CN1CCCC1=O | inactive | inactive | inactive | inactive | inactive | inactive | inactive | – | inactive | inactive | inactive | inactive | inactive | inactive | – | – | – | – | – | –
Clc1cccc(C(Cl)(Cl)Cl)n1 | inactive | inactive | inactive | inactive | inactive | inactive | – | – | inactive | inactive | inactive | inactive | inactive | inactive | – | inactive | inactive | inactive | 0.42% (inactive) and 1.19% (inactive) | inactive
CCC/C=N/O | inactive | inactive | inactive | inactive | inactive | inactive | inactive | – | inactive | inactive | inactive | inactive | inactive | inactive | – | – | – | – | – | –
COc1ccc(C=O)cc1OC | inactive | inactive | inactive | inactive | inactive | inactive | – | – | inactive | inactive | inactive | inactive | inactive | inactive | – | inactive | – | – | – | –
C[N+](C)(C)C | inactive | inactive | inactive | inactive | inactive | inactive | inactive | – | inactive | inactive | inactive | inactive | inactive | inactive | – | – | – | – | – | –
COP(=S)(OC)SCn1nnc2ccccc2c1=O | inactive | inactive | inactive | inactive | inactive | inactive | – | – | inactive | 43.3 µM (active) | 60 µM (active) and 61.1 µM (active) | 60 µM (active) and 61.1 µM (active) | inactive | inactive | – | inactive | inactive | inactive | -2.47% (inactive) and -4.42% (inactive) | –
CNC(=S)S | inactive | inactive | inactive | inactive | inactive | inactive | – | – | inactive | inactive | inactive | inactive | inactive | inactive | – | inactive | – | – | – | –
C[N+](C)(C)CC(=O)O | inactive | inactive | inactive | inactive | inactive | inactive | – | – | inactive | inactive | inactive | inactive | inactive | inactive | – | – | – | – | – | –
O=NN(c1ccccc1)c1ccccc1 | inactive | inactive | inactive | inactive | inactive | inactive | – | – | inactive | inactive | inactive | inactive | inactive | inactive | – | – | – | – | – | –
